Compound activity: PubChem, Sanford-Burnham Center for Chemical Genomics
TRAIL sens C8 – sensitizes caspase-8 expressing cells to TRAIL | inhibition (viability loss, TRAIL sensitization), % at 10 µM | 360,000 compounds, 1% hits | NB7+C8 cells + TRAIL, ATPlite viability luminescence;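 active = compounds causing at least 50% loss of cell viability in the single-dose screen, relative to plate controls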
SENP8 block-1 – blocks the human protease SENP8; inhibition, % at 10 µM; Q96LD8; AID 2540; purified SENP8, Z-RLRGG-aminoluciferin cleavage, luminescence; 330,000 compounds, 1.2% hits; in the data active = inhibition above about 50%
SENP8 block-2 – blocks human SENP8 cleavage of Nedd8 substrate. recombinant SENP8, Nedd8 substrate fluorescence. inhibition, % at 20 µM. 360,000 compounds, 0.64% hits; in the data active = inhibition mostly above about 40%, no sharp cut-off; inactive = mostly below about 27%
SENP7 block – blocks the human protease SENP7. 330,000 compounds, 1.5% hits. recombinant SENP7, Z-RLRGG-aminoluciferin luminescence, 40 min. Q9BQF6. inhibition, % at 5 µM;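 active = inhibition above about 50% at the single test dose, limit read from the data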;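 also: plate controls were DMSO with enzyme for no effect and no enzyme buffer wells for full effect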
Target sequence (Q9BQF6 706-1050 limits assumed): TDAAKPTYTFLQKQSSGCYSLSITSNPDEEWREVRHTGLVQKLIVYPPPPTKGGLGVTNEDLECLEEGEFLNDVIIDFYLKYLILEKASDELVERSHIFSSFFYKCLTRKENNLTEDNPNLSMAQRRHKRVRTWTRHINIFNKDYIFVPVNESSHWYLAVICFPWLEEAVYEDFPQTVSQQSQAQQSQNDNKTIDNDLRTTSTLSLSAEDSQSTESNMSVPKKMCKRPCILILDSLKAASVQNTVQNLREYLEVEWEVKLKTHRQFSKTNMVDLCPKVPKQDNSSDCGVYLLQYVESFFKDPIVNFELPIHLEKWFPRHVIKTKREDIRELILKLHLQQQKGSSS
PPC-1+TRAIL kill – PPC-1 cancer cell killing with TRAIL present; cell killing (% activity), % at 4 µM or 5 µM; PPC-1 cells + TRAIL, ATPLite viability luminescence; 220,000 compounds, 0.41% hits; AID 1443;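 active = cell killing above 50% in the first pass at 4 µM, then a duplicate retest at 5 µM averaging 50% or more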;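 also: plate controls were cells with TRAIL plus DMSO for no effect and medium-only wells lacking cells for full effect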
SENP6 block – inhibitors of human SENP6 protease. Recombinant SENP6 catalytic domain, aminoluciferin luminescence. inhibition, % at 10 µM. 330,000 compounds, 1.8% hits. AID 2599. Q9GZR1;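 active = inhibition above about 50% at the single tested dose, limit read from the data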;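 also: plate controls were DMSO wells with enzyme for no effect and DMSO wells lacking enzyme for full effect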
SENP8 confirm – confirmation of human SENP8 protease inhibitors | inhibition, % at 12.5 µM | shares compounds with SENP7 block | Recombinant SENP8, Z-RLRGG-aminoluciferin luminescence, 60 min | AID 488912 | 6,200 compounds, 40% hits;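 active = mean inhibition across replicates above about 50%, limit read from the data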
SENP6 confirm – confirmation of human SENP6 protease inhibitors. shares compounds with SENP7 block. recombinant SENP6, Z-RLRGG-aminoluciferin luminescence. inhibition, % at 12.5 µM. 6,200 compounds, 58% hits
SENP7 conf – confirmation of human SENP7 protease inhibitors; shares compounds with SENP7 block; recombinant SENP7, Z-RLRGG-aminoluciferin luminescence, 40 min; inhibition, % at 12.5 µM; 6,200 compounds, 69% hits
Casp3 select – inhibits human caspase-3 in SENP selectivity test; shares compounds with SENP7 block; purified caspase-3, Z-DEVD-aminoluciferin luminescence, 60 min; inhibition, % at 12.5 µM; 6,200 compounds, 60% hits;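 active = mean inhibition above about 50%, limit read from the data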;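 also: plate controls were enzyme with DMSO for no effect and wells without caspase-3 for full effect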
SENP luc ctr – counter-screen for SENP inhibitors: luminescence interference; Pre-incubated SENP8/Z-RLRGG-aminoluciferin, luciferase luminescence interference; inhibition, % at 12.5 µM; shares compounds with SENP7 block; AID 488919; 6,200 compounds, 39% hits;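 active = mean inhibition above about 50% when retested at one dose, limit read from the data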;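 also: plate controls were DMSO wells with completed reaction for no effect and substrate without enzyme for full effect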
An asterisk follows results filed as active. Only some compounds are listed: those with a hit (about 3% of all), similar ones and a draw of the others.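 The calls were made as follows, unless noted: active = mean inhibition above about 50% in the one-dose retest (limit read from the data); inactive = the rest.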

`O=C(O)c1ccc(/C=N\Nc2ccccn2)cc1` gave TRAIL sens C8 1, SENP8 block-1 89*, SENP8 block-2 -3, SENP7 block 95*, SENP6 block 92*, SENP8 confirm 95*, SENP6 confirm 96*, SENP7 conf 102*, Casp3 select 98* and SENP luc ctr 89*.
CC(C)Cn1c(/C=C/c2ccccc2)nc2ccccc21 was read as TRAIL sens C8 46, SENP8 block-1 0, SENP8 block-2 -426, SENP7 block 7, PPC-1+TRAIL kill 4 and SENP6 block 30.
For CCn1cnc2sc(-c3ccccc3)cc2c1=O the results were TRAIL sens C8 9, SENP8 block-1 21, SENP8 block-2 -29, SENP7 block 10, PPC-1+TRAIL kill 36, SENP6 block 58*, SENP8 confirm 37, SENP6 confirm 30, SENP7 conf 65*, Casp3 select 50 and SENP luc ctr 44.
`CC(C)n1cnc2c(Nc3cccc(Cl)c3)nc(NCCCO)nc21` gave TRAIL sens C8 29, SENP8 block-1 11, SENP8 block-2 -150, SENP7 block -5, PPC-1+TRAIL kill 28 and SENP6 block -3.
For Cc1ccc2nc(-c3ccc(O)c(O)c3)cn2c1 the results were TRAIL sens C8 76*, SENP8 block-1 42, SENP8 block-2 -444, SENP7 block 57*, SENP6 block 72*, SENP8 confirm 69*, SENP6 confirm 67*, SENP7 conf 90*, Casp3 select 84* and SENP luc ctr 72*.
`O=C(O)c1cccc(Nc2ccnc(Nc3cccc(C(=O)O)c3)n2)c1` gave TRAIL sens C8 -1, SENP8 block-1 90*, SENP8 block-2 19, SENP7 block 98*, SENP6 block 94*, SENP8 confirm 96*, SENP6 confirm 98*, SENP7 conf 102*, Casp3 select 95* and SENP luc ctr 77*.
`CCOC(=O)CC(NC(=O)CCS(=O)(=O)c1ccc2c(c1)n(C)c(=O)c(=O)n2C)c1ccc(C)cc1` (stereo not drawn) gave TRAIL sens C8 2, SENP8 block-1 5, SENP8 block-2 -123, SENP7 block 0 and SENP6 block -5.
For O=C(CC1Sc2ccccc2NC1=O)NNc1cc(Cl)ccc1Cl (stereo not drawn) the results were TRAIL sens C8 -5 and SENP8 block-2 16.
C=CCC1(Cl)C(=O)C(Cl)=C(N2CCOCC2)C1(OC)OC (stereo not drawn) was read as TRAIL sens C8 2, SENP8 block-1 -1, SENP8 block-2 8, SENP7 block -4, PPC-1+TRAIL kill 1 and SENP6 block -9.
For COc1cc(C=C2C(=O)c3ccccc3C2=O)cc(OC)c1OC the results were TRAIL sens C8 -7, SENP8 block-1 -6, SENP8 block-2 19, SENP7 block 11, PPC-1+TRAIL kill 13 and SENP6 block 8.
`CN(C)CCNc1ncnc2c1ncn2[C@H]1CN(Cc2ccncc2)C[C@@H](CO)O1` gave TRAIL sens C8 9 and SENP8 block-2 8.
For O=c1c2c([nH]c3ccccc13)CCCCC2 the results were TRAIL sens C8 9, SENP8 block-1 -6, SENP8 block-2 2, SENP7 block 2, PPC-1+TRAIL kill 28, SENP6 block 82*, SENP8 confirm 10, SENP6 confirm 2, SENP7 conf -4, Casp3 select -7 and SENP luc ctr -8.
